The whole screen tested about 400,000 compounds, of which about 5,500 (1.4%) were called active. Where a call stands in place of a potency, no number is given. Not shown: some 9% with an inconclusive outcome. This is one part of a sample in which actives are shown more often than they occur. Calls follow the shape of the dose curve; as a rule, active = well fitted cell-killing curve with a large enough effect; inconclusive = small, poorly fitted or top-dose-only effect, or effect the other way; inactive = flat fitted curve, though single readings scatter.
Experiment: qHTS assay for MDR1-selective chemotherapeutics: Primary screen using the parental adenocarcinoma cell KB-3-1; also: nearly all actives have a fitted effect of over 60% in size
Details: KB-3-1 viability, CellTiter-Glo ATP luminescence, 72 h; series mostly up to 46.1 µM
Excerpt: A prime difficulty in effectively treating cancer is the development of cellular resistance to multiple structurally unrelated anticancer drugs, a phenomenon known as multidrug resistance (MDR). […] Numerous strategies to overcome P-gp-mediated MDR have been explored, including the design of drugs that evade recognition and efflux, and development of inhibitors to block efflux and restore drug accumulation. […] An alternative approach is to exploit resistance by identifying drugs that target MDR cells over the non-resistant parental cells from which they were selected. […] The development of MDR1-selective agents represents a new strategy for resolving multidrug resistance, as it remains a long-standing clinical challenge for cancer chemotherapy.
Our goal is to identify compounds that selectively kill P-gp-expressing MDR cells. We will identify MDR1-selective compounds by comparing toxicity of compounds in the screening library against parental, drug-naive (KB-3-1) adenocarcinoma cells as well as their drug-selected MDR sub-line (KB-V1). The differential toxicity of compounds against these two cell lines will be used to identify MDR1-selective compounds, whose cytotoxicity is potentiated, rather than diminished, by P-gp expression. This assay will be utilized to conduct a quantitative high-throughput screen (qHTS) in collaboration with the NIH Chemical Genomics Center to identify selective agents, and probe hits arising from the screen will be validated using secondary assays and characterized through a well-established follow-up research program. This screen was run against the entire NCGC library collection of about 400,000 compounds.
NIH Molecular Libraries Probe Production Network [MLPCN]
NIH Chemical Genomics Center [NCGC]
PI: Michael Gottesman PhD, National Cancer Institute, NIH
Briefly, 5 microL of media containing either KB-3-1 cells (columns 1-2, 4-48) are dispensed into Greiner white, treated solid-bottom 1536-well assay plates (media-only control is added to column 3). Compounds are then transferred via Kalypsys pin tool equipped with 1536-pin array (10 nL slotted pins, V&P Scientific, San Diego, CA). Following addition of compound, the plates are incubated at 37 degrees C for 72 hours. CellTiter-Glo (2.5 µL/well) is then added, and the plates are read in a ViewLux reader (Perkin-Elmer, clear luminescence filter, 1 second exposure, 1x binning) following a 10 minute incubation. All cells are dispensed in DMEM phenol-red free media containing 10% FBS.
Library plates were screened starting from the lowest and proceeding to the highest concentration. Vehicle-only plates, with DMSO being pin-transferred to columns 5-48, will be inserted uniformly at the beginning and the end of each library in order to monitor and record any shifts in the background, which can be affected by reagent dispensers or loss in enzyme activity over time. Screening data will be corrected, normalized, and concentration-effect relationships will be derived by using publicly-available NCGC, NCATS curve fitting algorithms (http://ncgc.nih.gov/pub/openhts).
Potency is read from the fitted curve at half-maximal effect.

| SMILES | Potency |
| --- | --- |
| CCN(CC)CCCC(C)n1c2nc(=O)[nH]c(=O)c-2nc2cc(Cl)ccc21 (stereo not drawn) | 6.51 µM (active) |
| CCCOc1cccc(C(=O)Nc2cccc(NC(=O)c3ccc(C(C)(C)C)cc3)c2)c1 | inactive |
| COc1ccc(/C=C(\C#N)c2c[nH]c3ccccc23)cc1 | 1.64 µM (active) |
| C[N+](C)(C)CCNC(=O)c1c[nH]c2ccccc12 | inactive |
| Cc1ccc(C(=O)Cn2cccn2)cc1 | inactive |
| COc1cccc(C(=O)Nc2ccc(N3CCN(C(=O)c4ccco4)CC3)cc2)c1 | 4.61 µM (active) |
| COc1cc(C(O)c2nc(-c3cccc(C(=O)O)c3)cs2)ccc1F (stereo not drawn) | inactive |
| CCN(CC)S(=O)(=O)c1ccc(NC(=O)c2cnc(C)cn2)cc1 | inactive |
| C=CCn1c(SCC(=O)NCCCO)nc2sc3c(c2c1=O)CCC3 | inactive |
| Cc1ccc2nc(CNC(=O)c3ccccc3)[nH]c2c1 | inactive |
| CCOc1n[nH]c(-c2ccccc2)n1 | inactive |
| O=C(O)COc1ccc(/C=N/O)cc1Br | inactive |
| Cn1cc(S(=O)(=O)N2CCCCCC2)cc1C(=O)N1CCN(c2ccc(F)cc2)CC1 | inactive |
| CC1=CC(C)(C)NC(=S)N1NC(=O)c1ccccc1Cl | inactive |
| COc1cccc2cc(-c3nc(Cl)c4c5c(sc4n3)CC(C)CC5)c(=O)oc12 (stereo not drawn) | inactive |
| Cc1c2cnn(-c3ccccc3)c(=O)c2c(C)n1C(C)C(=O)Nc1ccc(Br)cc1F (stereo not drawn) | inactive |
| O=C(Nc1ccccc1F)c1ccc(S(=O)(=O)N2CCCCCC2)cc1 | inactive |
| NCCCNC(=S)NCCCN(Cc1ccc(Cl)cc1)c1ccc(Br)cn1 | inactive |
| O=S(=O)(Cc1ccc(Cl)cc1Cl)c1ccc(Cl)cc1 | 1.64 µM (active) |
| CC1CC(C)CN(C/C=C/c2ccccc2[N+](=O)[O-])C1 (stereo not drawn) | inactive |
| COc1cccc(CNC(=O)C2CCC(CNS(=O)(=O)c3cccs3)CC2)c1 (stereo not drawn) | inactive |
| COCCNc1nc(N)c([N+](=O)[O-])c(N2CCCCCC2)n1 | inactive |
| COc1ccc(C)c(Cn2c(-c3nonc3N)nc3ccccc32)c1 | 2.31 µM (active) |
| CC(=O)c1c(C)[nH]c(C(=O)COC(=O)CCOc2ccc(C)cc2)c1C | inactive |
| CCN(CC)S(=O)(=O)c1ccc(N2CCCC2)c(NC(=O)c2ccc([N+](=O)[O-])o2)c1 | 6.51 µM (active) |
| Cc1oc2ccc(O)c(CN3CCOCC3)c2c1C(=O)Nc1cccc(Cl)c1C | inactive |
| O=[N+]([O-])c1ccc(C=Nc2ccc(Cl)cc2Cl)s1 | 16.4 µM (active) |
| Cc1cc(N2CCN(c3cccc(C(F)(F)F)c3)CC2)n2nc(-c3ccccc3)nc2n1 | inactive |

— PubChem BioAssay AID1347075 (National Center for Advancing Translational Sciences (NCATS), 2019)
